# Biological target: ELF1 (Homo sapiens, UniProt P32519 1-619)
# Experiment: DAPPL (digital affinity profiling via proximity ligation, sequencing); 10 mM Tris-HCl pH 7.5, 50 mM NaCl, 1 mM DTT, 4% glycerol, room temperature, 30 min; GST-TFs on glutathione beads, 16-mer random dsDNA library, 0.1% formaldehyde crosslink after washing; high values mean tight binding
# Conditions: protein: recombinant; tags: N-terminal GST; dsDNA, one strand shown
# Summary of the method: (§1)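 Sequencing on an Illumina NextSeq500 followed washing, crosslinking with 0.1% formaldehyde, proximity ligation (BsaI/T4 ligase, 1 h, 37 °C) and PCR amplification of pools that had been incubated for 30 min at room temperature with 200 nmole of a random double-stranded 16-mer DNA library in Tris/NaCl/DTT/glycerol buffer. Each pool held DNA-barcoded human transcription factors, expressed in yeast as GST fusions and captured on glutathione beads, plus a tag-only sample. Binding signal is a hexamer's read frequency for a factor divided by its frequency in the tag-only sample.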
# Sequence of ELF1 (P32519 whole entry): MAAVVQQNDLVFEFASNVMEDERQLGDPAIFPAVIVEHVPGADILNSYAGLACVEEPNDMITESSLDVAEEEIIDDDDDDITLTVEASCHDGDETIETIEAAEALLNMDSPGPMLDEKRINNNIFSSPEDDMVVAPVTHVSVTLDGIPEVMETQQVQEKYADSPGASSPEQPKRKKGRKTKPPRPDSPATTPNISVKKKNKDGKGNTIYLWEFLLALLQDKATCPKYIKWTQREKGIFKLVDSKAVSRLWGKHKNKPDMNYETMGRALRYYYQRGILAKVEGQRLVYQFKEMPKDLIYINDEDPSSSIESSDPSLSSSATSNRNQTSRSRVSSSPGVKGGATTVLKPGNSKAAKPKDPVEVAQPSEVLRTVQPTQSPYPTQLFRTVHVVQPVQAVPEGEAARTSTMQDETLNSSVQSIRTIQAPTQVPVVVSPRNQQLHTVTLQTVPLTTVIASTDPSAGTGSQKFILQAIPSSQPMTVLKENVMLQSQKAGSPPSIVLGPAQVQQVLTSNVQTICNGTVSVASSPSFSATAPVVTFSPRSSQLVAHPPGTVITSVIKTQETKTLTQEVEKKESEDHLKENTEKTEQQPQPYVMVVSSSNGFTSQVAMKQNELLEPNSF
row,Sequence,binding signal
1,GTGCTC,"1.19 fold enrichment (6-mer frequency, TF over GST control)"
2,CTTGAA,"1.2 fold enrichment (6-mer frequency, TF over GST control)"
3,GATTTG,"1.12 fold enrichment (6-mer frequency, TF over GST control)"
4,GCGTTC,"1.12 fold enrichment (6-mer frequency, TF over GST control)"
5,TCTGTG,"1.12 fold enrichment (6-mer frequency, TF over GST control)"
6,GAAGTA,"1.84 fold enrichment (6-mer frequency, TF over GST control)"
7,TACGGA,"1.3 fold enrichment (6-mer frequency, TF over GST control)"
8,ACACAC,"1.19 fold enrichment (6-mer frequency, TF over GST control)"
9,GCTGAA,"1.16 fold enrichment (6-mer frequency, TF over GST control)"
10,TCACAA,"1.23 fold enrichment (6-mer frequency, TF over GST control)"
11,GCGCCT,"1.1 fold enrichment (6-mer frequency, TF over GST control)"
12,CTGGAC,"1.12 fold enrichment (6-mer frequency, TF over GST control)"
13,GTATAC,"1.18 fold enrichment (6-mer frequency, TF over GST control)"
14,TATTTC,"2.06 fold enrichment (6-mer frequency, TF over GST control)"
15,CCGAAA,"1.25 fold enrichment (6-mer frequency, TF over GST control)"
16,ACCTTG,"1.21 fold enrichment (6-mer frequency, TF over GST control)"
17,CAACAC,"1.13 fold enrichment (6-mer frequency, TF over GST control)"
18,GTATAA,"1.06 fold enrichment (6-mer frequency, TF over GST control)"
19,TCGATG,"1.11 fold enrichment (6-mer frequency, TF over GST control)"
20,GGCCTA,"1.3 fold enrichment (6-mer frequency, TF over GST control)"

row,Sequence,binding signal
1,AAGCAC,"1.18 fold enrichment (6-mer frequency, TF over GST control)"
2,CGATCG,"1.13 fold enrichment (6-mer frequency, TF over GST control)"
3,ACTCGC,"1.13 fold enrichment (6-mer frequency, TF over GST control)"
4,CTGTCC,"1.28 fold enrichment (6-mer frequency, TF over GST control)"
5,TTAGCG,"1.09 fold enrichment (6-mer frequency, TF over GST control)"
6,TAATGA,"1.1 fold enrichment (6-mer frequency, TF over GST control)"
7,GGTAAT,"1.17 fold enrichment (6-mer frequency, TF over GST control)"
8,TATCGC,"1.16 fold enrichment (6-mer frequency, TF over GST control)"
9,TGCGCA,"1.14 fold enrichment (6-mer frequency, TF over GST control)"
10,CCGGGT,"1.13 fold enrichment (6-mer frequency, TF over GST control)"
11,TCTATG,"1.12 fold enrichment (6-mer frequency, TF over GST control)"
12,ATTGCT,"1.24 fold enrichment (6-mer frequency, TF over GST control)"
13,ATGTGC,"1.19 fold enrichment (6-mer frequency, TF over GST control)"
14,TTTCCT,"2.19 fold enrichment (6-mer frequency, TF over GST control)"
15,GCTCTG,"1.08 fold enrichment (6-mer frequency, TF over GST control)"
16,ATAGCT,"1.19 fold enrichment (6-mer frequency, TF over GST control)"
17,CCCTGT,"1.17 fold enrichment (6-mer frequency, TF over GST control)"
18,AATCAG,"1.1 fold enrichment (6-mer frequency, TF over GST control)"
19,CGAAGC,"1.34 fold enrichment (6-mer frequency, TF over GST control)"
20,CCGCGT,"1.1 fold enrichment (6-mer frequency, TF over GST control)"

# Biological target: T1, EHF (Homo sapiens, UniProt Q9NZC4 1-300)
# T1 sequence: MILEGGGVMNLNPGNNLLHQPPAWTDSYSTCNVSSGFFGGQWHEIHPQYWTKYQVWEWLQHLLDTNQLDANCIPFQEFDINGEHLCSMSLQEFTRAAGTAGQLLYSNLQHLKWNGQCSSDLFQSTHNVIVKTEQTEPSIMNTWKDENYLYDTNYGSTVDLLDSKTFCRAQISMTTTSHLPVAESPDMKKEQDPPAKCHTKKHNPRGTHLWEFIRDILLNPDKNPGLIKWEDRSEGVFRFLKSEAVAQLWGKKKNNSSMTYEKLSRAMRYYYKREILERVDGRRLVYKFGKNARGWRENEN
# Experiment: as above
# Conditions: protein: recombinant; tags: N-terminal GST; dsDNA, one strand shown
# Summary of the method: as §1
row,Sequence,binding signal
1,GTGCTC,"1.22 fold enrichment (6-mer frequency, TF over GST control)"
2,CTTGAA,"1.18 fold enrichment (6-mer frequency, TF over GST control)"
3,GATTTG,"1.11 fold enrichment (6-mer frequency, TF over GST control)"
4,GCGTTC,"1.06 fold enrichment (6-mer frequency, TF over GST control)"
5,TCTGTG,"1.13 fold enrichment (6-mer frequency, TF over GST control)"
6,GAAGTA,"2.13 fold enrichment (6-mer frequency, TF over GST control)"
7,TACGGA,"1.45 fold enrichment (6-mer frequency, TF over GST control)"
8,ACACAC,"1.23 fold enrichment (6-mer frequency, TF over GST control)"
9,GCTGAA,"1.1 fold enrichment (6-mer frequency, TF over GST control)"
10,TCACAA,"1.11 fold enrichment (6-mer frequency, TF over GST control)"
11,GCGCCT,"1.05 fold enrichment (6-mer frequency, TF over GST control)"
12,CTGGAC,"1.13 fold enrichment (6-mer frequency, TF over GST control)"
13,GTATAC,"1.22 fold enrichment (6-mer frequency, TF over GST control)"
14,TATTTC,"2.21 fold enrichment (6-mer frequency, TF over GST control)"
15,CCGAAA,"1.22 fold enrichment (6-mer frequency, TF over GST control)"
16,ACCTTG,"1.3 fold enrichment (6-mer frequency, TF over GST control)"
17,CAACAC,"1.09 fold enrichment (6-mer frequency, TF over GST control)"
18,GTATAA,"1.09 fold enrichment (6-mer frequency, TF over GST control)"
19,TCGATG,"1.09 fold enrichment (6-mer frequency, TF over GST control)"
20,GGCCTA,"1.23 fold enrichment (6-mer frequency, TF over GST control)"

row,Sequence,binding signal
1,AAGCAC,"1.07 fold enrichment (6-mer frequency, TF over GST control)"
2,CGATCG,"1.07 fold enrichment (6-mer frequency, TF over GST control)"
3,ACTCGC,"1.11 fold enrichment (6-mer frequency, TF over GST control)"
4,CTGTCC,"1.36 fold enrichment (6-mer frequency, TF over GST control)"
5,TTAGCG,"1.06 fold enrichment (6-mer frequency, TF over GST control)"
6,TAATGA,"1.2 fold enrichment (6-mer frequency, TF over GST control)"
7,GGTAAT,"1.2 fold enrichment (6-mer frequency, TF over GST control)"
8,TATCGC,"1.28 fold enrichment (6-mer frequency, TF over GST control)"
9,TGCGCA,"1.16 fold enrichment (6-mer frequency, TF over GST control)"
10,CCGGGT,"1.17 fold enrichment (6-mer frequency, TF over GST control)"
11,TCTATG,"1.13 fold enrichment (6-mer frequency, TF over GST control)"
12,ATTGCT,"1.31 fold enrichment (6-mer frequency, TF over GST control)"
13,ATGTGC,"1.05 fold enrichment (6-mer frequency, TF over GST control)"
14,TTTCCT,"2.4 fold enrichment (6-mer frequency, TF over GST control)"
15,GCTCTG,"1.15 fold enrichment (6-mer frequency, TF over GST control)"
16,ATAGCT,"1.25 fold enrichment (6-mer frequency, TF over GST control)"
17,CCCTGT,"1.09 fold enrichment (6-mer frequency, TF over GST control)"
18,AATCAG,"1.02 fold enrichment (6-mer frequency, TF over GST control)"
19,CGAAGC,"1.26 fold enrichment (6-mer frequency, TF over GST control)"
20,CCGCGT,"1.18 fold enrichment (6-mer frequency, TF over GST control)"

# Biological target: SPI1 (Homo sapiens, UniProt P17947 1-270)
# Experiment: as above
# Conditions: protein: recombinant; tags: N-terminal GST; dsDNA, one strand shown
# Summary of the method: as §1
row,Sequence,binding signal
1,GTGCTC,"1.36 fold enrichment (6-mer frequency, TF over GST control)"
2,CTTGAA,"1.13 fold enrichment (6-mer frequency, TF over GST control)"
3,GATTTG,"1.08 fold enrichment (6-mer frequency, TF over GST control)"
4,GCGTTC,"1.08 fold enrichment (6-mer frequency, TF over GST control)"
5,TCTGTG,"1.14 fold enrichment (6-mer frequency, TF over GST control)"
6,GAAGTA,"2.32 fold enrichment (6-mer frequency, TF over GST control)"
7,TACGGA,"1.56 fold enrichment (6-mer frequency, TF over GST control)"
8,ACACAC,"1.14 fold enrichment (6-mer frequency, TF over GST control)"
